Most compounds without a hit are left out; they make up all but 1.5% or so of the library.
PrP UTR inh – suppresses PrP 5' UTR mRNA reporter expression; cell-based PrP 5' UTR mRNA reporter, plate reader; inhibition, % (concentration not given with the values); 340,000 tested, 0.35% active; AID 488862; in the data active = inhibition above about 52%; note: 0 = median of the neutral control wells
PrPC surface inh – reduces human prion protein on the cell surface. P04156. cell surface PrPC, TR-FRET read-out. inhibition, % at 13.8 µM. 370,000 tested, 0.43% active; in the data active = inhibition above about 24%; note: 0% = median of the test wells and 100% = reference compound wells
SARS 3CLpro inh – SARS-CoV 3CLpro protease inhibition; recombinant SARS-CoV 3CLpro, quenched FRET peptide cleavage; 290,000 tested, 0.14% active; AID 1706; inhibition, % at 6 µM; P0C6X7; in the data active = inhibition above about 12%
Mtb hypoxia inh – inhibitors of hypoxia-regulated fluorescent reporter in Mycobacterium tuberculosis; 300,000 tested, 0.1% active; AID 1159583; M. tuberculosis hypoxia-regulated fluorescent reporter, fluorescence; fluorescence inhibition, % (test concentration not listed); in the data active = fluorescence inhibition mostly above about 23%, no sharp cut-off; inactive = mostly below about 17%
DUSP3 inh – blocks human VHR1 dual specificity phosphatase; P51452; recombinant VHR phosphatase, pNPP absorbance; inhibition, % at 13.3 µM; 290,000 tested, 0.52% active; AID 1654; in the data active = inhibition above about 50%
MazF activator – increases E. coli MazEF RNase cleavage of RNA; P0AE70; FAM/BHQ RNA-DNA oligo cleavage fluorescence, 5 h; activation, % at 20 µM; 350,000 tested, 0.32% active; AID 504720; in the data active = activation above about 50%
PrPC TRFRET cf – cell surface PrPC inhibition, TR-FRET confirmation. cell surface PrPC level. AID 743200. inhibition, % at 13.8 µM. shares compounds with PrPC surface inh. 1,500 tested, 65% active; in the data active = inhibition above about 25%
LD9 tox – counter-screen for PrPc inhibitors: cytotoxicity in LD9 cells; shares compounds with PrPC surface inh; luminescence viability; inhibition, % at 13.8 µM; 1,500 tested, 29% active; AID 743201; in the data active = inhibition above about 9.5%
* marks the source's active call; other numbers are inactive results; · = no result shown.

SMILES	PrP UTR inh	PrPC surface inh	SARS 3CLpro inh	Mtb hypoxia inh	DUSP3 inh	MazF activator	PrPC TRFRET cf	LD9 tox
Cc1cccc(C)c1C(=O)NC(Cc1ccccc1)C(=O)O (stereo unspecified)	·	·	·	1.2	·	·	·	·
COc1cc(C=NNC(=O)CCN2CCN(c3ccccc3)CC2)cc(OC)c1OC	·	·	·	13.3	·	·	·	·
CC(C)c1oc(=O)cc2c1[C@@H](O)[C@H]1OC(=O)[C@@]3(C)C[C@@H](O)[C@@H](O)[C@@]2(C)C13 (stereo partly specified)	-69.0	63.9*	4.5	·	16.3	9.7	58.5*	11.2*
CC(=O)NC(c1ccc2ccccc2c1)c1ccc2cccnc2c1O (stereo unspecified)	40.8	38.5*	-2.8	·	6.1	2.6	24.9*	30.6*
C=CCOC(=O)C1=CC(c2ccccc2)C(CCCO)C(OCC)O1 (stereo unspecified)	·	·	·	1.0	·	·	·	·
C=CCN1C(=O)C(=CC=C2N(C)c3ccccc3C2(C)C)SC1=S	·	·	·	11.3	·	·	·	·
CO[C@H]([C@H](C)/C=C/N(C)C=O)[C@@H](C)C(=O)CC[C@H](C)[C@H](O)[C@H](C)[C@H]1OC(=O)/C=C/C(C)=C/C[C@H](O)C[C@@H]2C=CC[C@@H](C[C@H](OC)[C@@]3(CO3)[C@@H](OC)C[C@@H](OC)[C@@H]1C)O2	·	41.3*	·	·	·	·	36.8*	39.0*
CC(C)n1cnc2c(Nc3cccc(Cl)c3)nc(NCCCO)nc21	10.3	0.1	·	-4.3	-8.7	1.2	·	·
CC(C)(C)c1csc(NC(=O)CCc2ccccc2)n1	-26.6	26.3*	4.3	-2.2	3.5	5.5	19.5	-8.1
CCCCCCCC/C=C\CCCCCCCC(=O)NCCc1ccc(O)c(O)c1	-2.7	82.9*	·	·	·	-4.7	44.2*	64.6*
OC(CN1C2=NCCN2c2ccccc21)c1ccc2c(c1)OCO2 (stereo unspecified)	1.1	52.9*	-2.9	·	16.1	49.0	2.3	5.3
COc1ccc2cc(C(=O)N(C)CC(=O)Nc3ccccc3Br)ccc2c1	-52.9	31.3*	·	·	·	0.2	43.7*	-6.2
O=C(Nc1ccccc1)Nc1cc(OCC(F)(F)F)cc(OCC(F)(F)F)c1	-11.6	38.0*	-1.2	-8.1	-6.9	4.4	28.3*	14.3*
O=C(Nc1ccc(OCc2ccccc2)cc1)c1cccs1	-41.4	25.4*	-4.5	0.5	42.1	-0.7	15.6	2.0
CC1(C)OC2CO[C@@]3(COS(N)(=O)=O)OC(C)(C)OC3C2O1 (stereo partly specified)	·	·	·	-17.3	·	·	·	·
Cc1ccccc1NC(=O)CCC(=O)NN=Cc1cc([N+](=O)[O-])ccc1O	·	·	·	16.0	·	·	·	·
C=C(C)CNC(=S)N=c1scc(C)n1CC	·	·	·	3.0	·	·	·	·
N#CC(C#N)=C(Nc1ccc(F)cc1)SCc1cccc(Br)c1	8.4	32.1*	-0.7	13.2	-11.7	3.7	38.2*	31.8*
COc1ccc(/C=C2\SC(=S)N(CCC(=O)Nc3ccccc3C(=O)O)C2=O)cc1	7.1	8.7	3.1	1.9	10.0	1.9	·	·
COc1cc(C=NN(C)C2=NS(=O)(=O)c3ccccc32)cc(OC)c1OC	·	·	·	-6.6	·	·	·	·
O=C(NCCc1ccccc1)C1CC=CC2CCN(C3CCCCC3)C(=O)C21 (stereo unspecified)	·	·	·	6.3	·	·	·	·
CCOC(=O)N1CCC(N2CCN(S(=O)(=O)c3ccc(NC(C)=O)cc3)CC2)CC1	-13.8	15.4	3.8	6.1	15.2	-4.5	·	·
CC(=O)NC(CSc1cc(C)nc2ccc(Br)cc12)C(=O)O (stereo unspecified)	-8.5	31.5*	-1.9	·	1.5	2.9	57.3*	-3.6
COc1cc(C#Cc2c(-c3cncn3C)n(C)c3ccc(-c4ccc5[nH]ccc5c4)cc23)cc(OC)c1	-38.3	27.2*	·	-4.7	·	-5.0	16.1	14.2*
O=C(NN=C/C(Br)=C/c1ccccc1)c1ccccc1[N+](=O)[O-]	·	·	·	-0.5	·	·	·	·
SMILES	PrP UTR inh	PrPC surface inh	SARS 3CLpro inh	Mtb hypoxia inh	DUSP3 inh	MazF activator	PrPC TRFRET cf	LD9 tox
Brc1cccc(C=Nn2cnnc2)c1	·	·	·	0.4	·	·	·	·
O=C(O)CCCCCCC1C(=O)NC(=O)N1CCC(O)C1CCCCC1 (stereo unspecified)	-13.7	26.6*	-2.7	0.2	24.0	6.3	19.4	-7.8
CC(=NNC(=O)c1cccs1)c1ccc(N2CCOCC2)cc1	·	·	·	5.9	·	·	·	·
CC1CCC2(CC1)C(Nc1cccc(Cl)c1)=NC(=S)N2CC#N (stereo unspecified)	-8.7	36.5*	-2.4	6.6	-3.3	-2.3	38.9*	-6.8
Cc1c(C(=O)Nc2ccncc2)sc2nc(-c3ccc(F)cc3)cn12	-19.1	55.8*	0.9	4.4	12.7	-24.9	52.8*	12.1*
COc1ccc(C2C=CCN(C(=O)c3ccc(C)cc3)CC(=O)N2Cc2ccc(F)cc2)cc1 (stereo unspecified)	·	·	·	13.4	·	·	·	·
O=C(c1ccccc1)c1c[nH]c(C(=O)NNc2ccccc2)c1	-34.3	26.9*	-0.8	11.7	17.5	7.4	23.5	6.5
O=C1C=CC(O)(c2cc(=O)c3c(O)cc(O)cc3o2)C=C1	-65.2	82.2*	-0.9	·	-10.7	6.8	76.8*	59.2*
Cc1cccc(NS(=O)(=O)c2ccc3oc(=O)ccc3c2)c1C	2.1	37.2*	0.7	1.2	2.3	-4.6	20.3	-5.8
CCOC(=O)c1c(C)[nH]c(C(=O)NN=Cc2cccc(OC)c2)c1C	·	·	·	6.0	·	·	·	·
Cc1ccc2[nH]c3c(=S)nc[nH]c3c2c1	-46.3	129.1*	1.5	11.8	25.6	1.2	147.3*	3.5
COc1cccc2cc(C(=O)Nc3ccccc3Cl)c(=NNS(=O)(=O)c3ccccc3)oc12	·	·	·	9.4	·	·	·	·
COc1ccc(CCN2CC(C(=O)N(C)CCOc3ccccc3)CCC2=O)cc1 (stereo unspecified)	-23.6	-7.1	-3.3	6.1	1.8	-1.1	·	·
Cc1ccc(C(C)C)c(OCc2ccc(C(=O)N/N=C/c3ccc(O)c(O)c3)cc2)c1	3.1	27.8*	2.3	·	13.7	4.4	40.6*	11.1*
COc1ccc(Br)cc1C(C[N+](=O)[O-])c1c(N)n(C)c(=O)n(C)c1=O (stereo unspecified)	-5.5	68.0*	7.2	·	-15.0	-12.6	37.7*	33.4*
CC(C)c1nc(SCC(=O)N2CC(=O)Nc3ccccc32)c2ccccc2n1	-5.2	79.8*	0.5	14.0	16.6	1.4	103.7*	-0.1
